Test [1] relates to TRPC4 beta (transient receptor potential cation channel C4), mouse. In words: TRPC4 cation channel opening, retest – cell-based, Fluo4 calcium, HEK293 TRPC4beta/mu-opioid, duplicates, 10 µM, confirmation (AID 2426;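 active = fluorescence ratio normalized to control raised more than 50% in primary screen plus both repeat runs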;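 as to activation: percent rise of integrated ratio over buffer wells lacking compound which define 0%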). To be noted: Fluo4 calcium fluorescence, at 10 µM; active compounds read high.
Test [2] concerns transient receptor potential cation channel C4 beta (TRPC4), mouse. In words: TRPC4 cation channel opening, second retest – cell-based, second round, Fluo4, HEK293 TRPC4beta/mu-opioid, 1 µM, confirmation (AID 2461;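 active = primary screen active and over 50% activation in each of two duplicate runs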;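 as to activation: 0% = wells without test compound as baseline of integrated fluorescence ratio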). To be noted: Fluo4 calcium fluorescence, at 1 µM; active compounds read high.
For test [3], the system named is TRPC4 (transient receptor potential cation channel C4 beta), mouse. Briefly: potentiation of DAMGO EC20 TRPC4 response – cell-based, second round, Fluo-4, HEK293 TRPC4beta/mu-opioid, 1 µM, confirmation (AID 2554;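 active = primary screen hit whose fluorescence ratio, in both repeats, exceeds the weak agonist control mean by 3 SD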). The conditions noted are these: DAMGO EC20, Fluo-4 calcium flux, at 1 µM; active compounds read high. (In general: Calcium flux is commonly read through the fluorescence of an indicator in the cells.)

Test [4] relates to TRPC4 beta (transient receptor potential cation channel C4), mouse. In words: potentiation of DAMGO EC20 TRPC4 response – cell-based, Fluo-4, HEK293 TRPC4beta/mu-opioid, confirmation (AID 2555;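 active = primary screen hit whose calcium fluorescence ratio, in both repeats, exceeds the weak agonist control mean by 3 SD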). To be noted: DAMGO EC20, Fluo-4 calcium flux, at 10 µM; active compounds read high.
Test [5] has as its target Short transient receptor potential channel 4 (Mus musculus) (UniProt Q9QUQ5). In words: blockers of DAMGO-evoked TRPC4 calcium flux – cell-based, Fluo4, HEK293 TRPC4beta/mu-opioid, confirmation (AID 2636). The conditions noted are these: at 10 µM; active compounds read high.
For test [6] the target is unchanged. Briefly: blockers of DAMGO-evoked TRPC4 calcium flux – cell-based, second round, Fluo4, HEK293 TRPC4beta/mu-opioid, 1 µM, confirmation (AID 2637;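 active = calcium signal ratio cut to more than 3 SD under the fully stimulated control mean yet still positive, in both repeats and the primary screen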;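 as to inhibition: percent of integrated ratio relative to wells lacking test compound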). To be noted: at 1 µM; active compounds read high.
Test [7] has the same target. In words: calcium entry via TRPC4 opening agents – cell-based, HEK293 TRPC4/mu-opioid, Fluo-4 calcium, dose response (AID 434937;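 active = primary screen activator hit with a dose response curve and TRPC4 channel activation at any tested dose; inactive = no activation, no dose response, or not a primary hit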).
Test [8] shares this target. In words: potentiation of DAMGO-evoked TRPC4 calcium signal – cell-based, HEK293 TRPC4/mu-opioid, Fluo-4 calcium, EC20 DAMGO, dose response (AID 434941;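 active = earlier screen potentiator hit that boosts the TRPC4 ion channel at some dose, with a dose response; inactive = no potentiation, no dose response, or not a prior hit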;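 also: calcium entry triggered by an EC20 dose of DAMGO at the co-expressed mu-opioid receptor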).
For test [9], the target named is Short transient receptor potential channel 6 (Mus musculus) (UniProt Q61143). In words: TRPC6 blockade by TRPC4 inhibitor hits – cell-based, HEK293, membrane potential dye, duplicate, selectivity assay for TRPC4 inhibitor project, confirmation (AID 434948;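 active = active in primary screen and both duplicates, each dropping signal beyond three positive-control SD with fluorescence still positive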). To be noted: HEK293 TRPC6, membrane potential dye fluorescence, at 10 µM; inhibition: active compounds read high, stimulated with maximal-effect acetylcholine unless noted; outcome: stimulated with maximal-effect acetylcholine unless noted.
Sequence of Short transient receptor potential channel 6 (Mus musculus) (Q61143 whole entry, looked up): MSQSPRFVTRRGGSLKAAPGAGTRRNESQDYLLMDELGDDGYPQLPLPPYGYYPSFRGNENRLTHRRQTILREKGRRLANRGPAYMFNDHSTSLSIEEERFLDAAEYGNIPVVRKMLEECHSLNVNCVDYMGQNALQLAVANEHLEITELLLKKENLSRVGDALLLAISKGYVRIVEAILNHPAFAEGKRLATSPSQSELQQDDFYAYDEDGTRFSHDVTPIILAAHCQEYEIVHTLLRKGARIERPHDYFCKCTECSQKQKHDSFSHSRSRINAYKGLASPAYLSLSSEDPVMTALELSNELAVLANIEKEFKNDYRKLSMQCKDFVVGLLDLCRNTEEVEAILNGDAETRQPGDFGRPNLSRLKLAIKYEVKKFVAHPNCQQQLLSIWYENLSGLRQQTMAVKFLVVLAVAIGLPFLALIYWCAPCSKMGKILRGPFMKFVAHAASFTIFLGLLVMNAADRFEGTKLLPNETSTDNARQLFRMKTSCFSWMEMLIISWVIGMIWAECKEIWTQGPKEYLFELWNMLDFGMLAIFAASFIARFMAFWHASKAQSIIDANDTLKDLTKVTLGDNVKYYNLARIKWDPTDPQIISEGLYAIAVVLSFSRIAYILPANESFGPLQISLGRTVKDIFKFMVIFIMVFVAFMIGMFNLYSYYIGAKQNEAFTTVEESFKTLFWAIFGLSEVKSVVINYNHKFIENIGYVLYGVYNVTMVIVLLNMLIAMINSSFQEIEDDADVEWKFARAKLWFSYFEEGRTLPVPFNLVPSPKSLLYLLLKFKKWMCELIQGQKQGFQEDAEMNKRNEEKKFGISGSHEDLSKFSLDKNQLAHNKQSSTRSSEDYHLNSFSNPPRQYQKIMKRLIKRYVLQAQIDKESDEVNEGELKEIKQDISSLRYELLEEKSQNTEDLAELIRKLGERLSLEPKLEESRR

For test [10] the target is unchanged. In words: TRPC6 opening by TRPC4 activator hits – cell-based, HEK293, membrane potential dye, duplicate, selectivity assay for TRPC4 activator project, confirmation (AID 434950;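 active = membrane potential signal rise above negative control mean plus 3 SD in both duplicates, also active in the earlier TRPC4 screen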;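 as to activation: 0% = buffer only wells and 100% = acetylcholine maximal-effect wells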). To be noted: HEK293 TRPC6, membrane potential fluorescence, at 10 µM; activation: active compounds read high; outcome: activation.
For test [11] the target is unchanged. In words: positive modulators of mouse TRPC6 channel – HEK293 cells, membrane potential dye, duplicate, selectivity assay for TRPC4 potentiator project, confirmation (AID 434952;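 active = compound raising the membrane signal above positive-control mean plus 3 SD in both repeats, and a primary screen hit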). To be noted: HEK293 TRPC6, membrane potential dye fluorescence, at 10 µM; maximal acetylcholine added after compound unless noted.
For test [12], the target named is Short transient receptor potential channel 4 (Mus musculus) (UniProt Q9QUQ5). In words: calcium flux activators in TRPC4/5HT1a cells, counter-screen for TRPC4 activator project, cell-based, second counter screen, HEK293 TRPC4/5HT1a, Fluo-4 (AID 434977;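 active = calcium signal rise above buffer-control mean plus 5 SD in both duplicates, and also a hit in the primary screen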;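 as to activation: plate controls were assay buffer for no effect and maximal serotonin response for full effect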). To be noted: Fluo-4 calcium flux, at 10 µM; active compounds read high.
Sequence of Short transient receptor potential channel 4 (Mus musculus) (Q9QUQ5 whole entry, looked up): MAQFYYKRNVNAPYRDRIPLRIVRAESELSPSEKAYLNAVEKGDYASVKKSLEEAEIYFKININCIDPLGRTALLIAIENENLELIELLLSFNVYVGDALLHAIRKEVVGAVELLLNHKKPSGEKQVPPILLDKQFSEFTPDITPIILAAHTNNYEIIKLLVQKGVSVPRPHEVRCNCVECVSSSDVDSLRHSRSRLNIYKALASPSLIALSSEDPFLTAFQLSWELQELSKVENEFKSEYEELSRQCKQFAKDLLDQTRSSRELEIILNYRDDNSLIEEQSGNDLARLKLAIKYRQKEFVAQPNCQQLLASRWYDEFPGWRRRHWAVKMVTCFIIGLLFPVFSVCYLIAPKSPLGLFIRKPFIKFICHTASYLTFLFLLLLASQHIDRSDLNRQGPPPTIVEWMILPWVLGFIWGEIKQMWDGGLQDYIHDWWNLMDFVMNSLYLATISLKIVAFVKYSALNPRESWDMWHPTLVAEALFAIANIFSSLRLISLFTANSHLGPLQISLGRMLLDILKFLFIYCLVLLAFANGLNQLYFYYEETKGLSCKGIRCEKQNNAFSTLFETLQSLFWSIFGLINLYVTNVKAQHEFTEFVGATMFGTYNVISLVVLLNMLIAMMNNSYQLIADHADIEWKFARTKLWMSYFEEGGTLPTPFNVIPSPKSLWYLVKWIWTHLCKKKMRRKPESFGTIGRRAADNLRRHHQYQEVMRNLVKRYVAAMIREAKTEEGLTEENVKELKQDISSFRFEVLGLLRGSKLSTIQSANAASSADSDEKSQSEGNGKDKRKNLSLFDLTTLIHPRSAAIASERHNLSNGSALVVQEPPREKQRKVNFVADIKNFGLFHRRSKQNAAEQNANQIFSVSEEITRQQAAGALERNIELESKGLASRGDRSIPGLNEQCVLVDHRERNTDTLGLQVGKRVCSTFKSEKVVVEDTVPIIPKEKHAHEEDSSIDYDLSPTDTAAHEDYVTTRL
The nature of test [13]: serotonin-gated TRPC4 signal block – cell-based, second counter screen, HEK293 TRPC4/5HT1a, Fluo-4, counter-screen for TRPC4 inhibitor project, confirmation (AID 434978;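 active = primary screen active whose calcium signal fell more than 3 SD beyond the full-serotonin control mean in both duplicate plates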;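 as to outcome: serotonin given first at submaximal then at maximal dose after compound preincubation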). To be noted: Fluo-4 calcium flux, at 10 µM; inhibition: active compounds read high, serotonin added to trigger calcium flux unless noted; outcome: serotonin added to trigger calcium flux unless noted. (The purpose of a counterscreen is to sort out artefacts and off-target activity.)

In test [14] the test system is TRPC4 (mouse), co-expressed with 5HT1a in HEK293. In words: enhancement of serotonin-evoked TRPC4 response – cell-based, second counter screen, HEK293 TRPC4/5HT1a, Fluo-4, counter-screen for TRPC4 potentiator project, confirmation (AID 434979;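 active = signal rise over 3 SD above mean of control wells given weak agonist, in both repeats and first screen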). The conditions noted are these: Fluo-4 calcium flux, at 10 µM; outcome: serotonin added at its EC20 dose unless noted; potentiation: active compounds read high, serotonin added at its EC20 dose unless noted.

Test [15] can be described thus: nonspecific calcium rise without TRPC4 – cell-based, HEK293 mu-opioid receptor line, counter-screen for TRPC4 activator project, confirmation (AID 449723;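 active = hit in primary screen, with calcium signal over 5 SD above buffer well mean in both duplicates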;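 also: counter screen cells carry the mu-opioid receptor alone and lack TRPC4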). To be noted: HEK293 mu-opioid cells, Fluo-4 calcium fluorescence, at 10 µM; active compounds read high.
Test [16] in a line: nonspecific potentiation of DAMGO calcium response – cell-based, HEK293 mu-opioid receptor line, counter-screen for TRPC4 allosteric potentiator project, confirmation (AID 449724;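 active = calcium signal rise more than 3 SD above the low-dose agonist control mean, in both duplicate plates and the primary screen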;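 also: HEK293 cells carrying mu-opioid receptor only with no TRPC4 channel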). The conditions noted are these: HEK293 mu-opioid receptor cells, Fluo-4 calcium flux, at 10 µM; compound added before EC20 DAMGO stimulus unless noted.
For test [17], the target named is Short transient receptor potential channel 4 (Mus musculus) (UniProt Q9QUQ5). In words: block of DAMGO-driven TRPC4 calcium entry – cell-based, HEK293 TRPC4/mu-opioid, Fluo-4 calcium, dose response (AID 434942;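 active = primary screen inhibitor hit that blocks the TRPC4 channel at some tested dose, yielding a dose curve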).

For part of these data: Entries with a potency or affinity are not part of this list. The source made the active and inactive calls.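 The calls were made as follows, unless noted: active = calcium signal cut by more than 3 SD below the full-agonist control yet still positive, in both repeats and the earlier primary screen; inactive = the rest.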

In the case of `COc1cccc(O)c1CN1CCCC(C(=O)c2sccc2C)C1` (stereo not given), the result in test [1], in test [2], in test [3], in [4], in test [7] and in test [8] was inactive. Further, the compound was classed as inactive in test [9], in test [10], in test [11], in [12], in test [14] and in [15]. Further, in test [16], the result was inactive. The inhibition – broadly, how much of the control response was suppressed – is 94% (active) in test [5], 40% (active) in test [6] and 29.8% (active) in test [13].
Regarding `CN1CCN(Cc2cc(=O)n3ccsc3n2)CC1`, the result in test [1], in test [2], in test [3], in test [4], in [5] and in test [6] was inactive. The outcome in test [7], in test [8], in test [17], in test [9], in [10] and in [11] was inactive. The outcome in [12], in test [13], in test [15] and in [16] was inactive. Besides, in test [14], the potentiation is 20% (active).
Turning to `Cc1ccsc1C(=O)C1CCCN(Cc2ccccc2O)C1` (stereo not given), the result in test [1], in [2], in [3], in test [4], in test [6] and in test [7] was inactive. The result in [8], in test [9], in [10], in [11], in test [12] and in test [14] was inactive. The outcome in test [15] and in [16] was inactive. Also, the inhibition is 84% (active) in test [5] and 44.9% (active) in [13].
Regarding `Cc1cc(-c2ccccc2)cc(C)[n+]1Cc1ccccc1`, the activation in [1] was 142% (active). Moreover, the outcome in [2], in test [3], in test [4], in test [5], in test [6] and in test [8] was inactive. In addition, the result in test [17], in test [9], in test [10], in test [11], in [12] and in test [13] was inactive. Moreover, the result in test [14], in [15] and in test [16] was inactive.
With `Cc1ccc(C)c(NC(=S)NCCc2cnc[nH]2)c1`, the results for the activation in [1] and in test [12] were 137% (active) and 69.3% (active), respectively. Besides, the result in [2], in [3], in test [4], in test [5], in test [6] and in [8] was inactive. Besides, the outcome in [17], in test [9], in test [10], in test [11], in [13] and in test [14] was inactive. Moreover, the outcome in [15] and in test [16] was inactive.
Regarding `Fc1cccc(C2NCCc3[nH]cnc32)c1` (stereo not given), the activation in [1] is 201% (active); in test [12] it was 53.4% (active). Besides, the result in [2], in test [3], in [4], in test [5], in [6] and in [8] was inactive. Also, the result in test [17], in test [9], in test [10], in test [11], in test [13] and in test [14] was inactive. The outcome in test [15] and in [16] was inactive.
For the compound `C[C@H]1OC[C@@H](C[N+](C)(C)C)O1`, the activation in test [1] was 152% (active); in [2], 99% (active); in [10] it was 96% (active); in [12], 85% (active); in [15] it was 87.7% (active). Further, the result in test [3], in test [4], in test [5], in test [6], in test [8] and in test [17] was inactive. In addition, the call in [9], in test [11], in [13], in test [14] and in [16] was inactive.
On to `Cc1ccc(NC(=S)NCCc2cnc[nH]2)cc1C`, for which the activation in test [1] is 199% (active); in test [2], 106% (active); in test [12], 85% (active). In addition, the outcome in test [3], in [4], in test [5], in test [6], in test [8] and in test [17] was inactive. Besides, the result in test [9], in [10], in test [11], in test [13], in [14] and in test [15] was inactive. In addition, in [16], the result was inactive.
Take `CCC(=O)OC1(c2cccc(C)c2)CC(C)N(C)CC1C` (stereo not given): the activation in test [1] was 79% (active); in [10], 74.5% (active). For the same compound, the result in test [2], in [3], in test [4], in [5], in test [6] and in test [8] was inactive. Further, the outcome in test [17], in test [12] and in [15] was inactive. Also, the outcome in test [9], in test [11], in [13], in test [14] and in test [16] was “inactive [setting not given]” each time.
Turning to `CN1CCN(c2ccc([N+](=O)[O-])c3cccnc23)CC1`, the activation in test [1] is 85% (active); in test [2], 78% (active); in test [12], 25.7% (active). Moreover, the values for the potentiation in test [3], in [4] and in test [14] were 33% (active), 26% (active) and 16.9% (active), respectively. Besides, the result in test [5], in test [6], in test [8], in test [17], in [9] and in test [10] was inactive. For the same compound, the outcome in test [11], in test [13], in test [15] and in test [16] was inactive.
On to `COC(=O)C1=CCCN(C)C1`, for which the activation in [1] was 96% (active); in test [10] it was 70% (active); in test [12], 43.8% (active); in [15] it was 19.7% (active). The result in test [2], in test [3], in [4], in [5], in [6] and in test [8] was inactive. The outcome in test [17], in test [9], in [11], in test [13], in test [14] and in test [16] was inactive.
With `COc1ccc(CNCCc2c[nH]c3ccccc23)c(OC)c1C`, the figures for the activation in test [1], in [10] and in test [12] were 151% (active), 63.5% (active) and 13.6% (active), respectively. For the same compound, the result in test [2], in test [3], in test [4], in [5], in [6] and in test [8] was inactive. Besides, the result in [17], in test [9], in test [11], in test [13], in test [14] and in [15] was inactive. The result in [16] was inactive.
Take `O=[N+]([O-])c1ccc(N2CCNCC2)c2ncccc12`: the activation in test [1] was 69% (active); in [2], 64% (active); in test [12], 38% (active). For the same compound, the potentiation is 19% (active) in test [3], 23% (active) in test [4] and 11% (active) in [14]. Moreover, the outcome in test [5], in test [6], in test [8], in [17], in test [9] and in test [10] was inactive. The outcome in test [11], in test [13], in test [15] and in test [16] was inactive.
For `Cn1c(N2CCNCC2)nc2ccccc21`, the activation is 117% (active) in test [1], 92% (active) in test [2], 31.5% (active) in test [10] and 34.7% (active) in test [12]. The result in test [3], in test [4], in test [5], in test [6], in test [8] and in test [17] was inactive. Further, the compound was called inactive in test [9], in test [11], in [13], in test [14], in [15] and in [16].
